From ChEMBL document CHEMBL1961873, “Compounds: GSK PKIS; Assays: Nanosyn kinase panel” (2012) come the findings set out here.

The subject of test [1] is Tyrosine-protein kinase ABL1 (Homo sapiens), P00519 [T315I]. As to conditions: at 1 µM.
Test [2] concerns Tyrosine-protein kinase ABL1 (Homo sapiens), P00519 [Y253F]. The settings on record: at 0.1 µM.
The test system is the same in test [3]. The settings on record: at 1 µM.
Test [4] has as its target Tyrosine-protein kinase ABL1 (Homo sapiens) (UniProt P00519). The settings on record: at 0.1 µM.
For test [5] the target is unchanged. As to conditions: at 1 µM.
Test [6] concerns the target ALK tyrosine kinase receptor (Homo sapiens) (UniProt Q9UM73). As to conditions: at 0.1 µM.
Test [7] shares this target. The settings on record: at 1 µM.
For test [8], the target named is Tyrosine-protein kinase ABL2 (Homo sapiens) (UniProt P42684). The settings on record: at 0.1 µM.
Test [9] shares this target. The settings on record: at 1 µM.
Test [10] deals with Tyrosine-protein kinase receptor UFO (Homo sapiens) (UniProt P30530). As to conditions: at 0.1 µM.
The target is the same in test [11]. As to conditions: at 1 µM.
The target in test [12] is Tyrosine-protein kinase Blk (Homo sapiens) (UniProt P51451). As to conditions: at 0.1 µM.
Test [13] shares this target. As to conditions: at 1 µM.
In test [14] the target is T1, Cytoplasmic tyrosine-protein kinase BMX (Homo sapiens) (UniProt P51813).
T1 sequence (whole entry): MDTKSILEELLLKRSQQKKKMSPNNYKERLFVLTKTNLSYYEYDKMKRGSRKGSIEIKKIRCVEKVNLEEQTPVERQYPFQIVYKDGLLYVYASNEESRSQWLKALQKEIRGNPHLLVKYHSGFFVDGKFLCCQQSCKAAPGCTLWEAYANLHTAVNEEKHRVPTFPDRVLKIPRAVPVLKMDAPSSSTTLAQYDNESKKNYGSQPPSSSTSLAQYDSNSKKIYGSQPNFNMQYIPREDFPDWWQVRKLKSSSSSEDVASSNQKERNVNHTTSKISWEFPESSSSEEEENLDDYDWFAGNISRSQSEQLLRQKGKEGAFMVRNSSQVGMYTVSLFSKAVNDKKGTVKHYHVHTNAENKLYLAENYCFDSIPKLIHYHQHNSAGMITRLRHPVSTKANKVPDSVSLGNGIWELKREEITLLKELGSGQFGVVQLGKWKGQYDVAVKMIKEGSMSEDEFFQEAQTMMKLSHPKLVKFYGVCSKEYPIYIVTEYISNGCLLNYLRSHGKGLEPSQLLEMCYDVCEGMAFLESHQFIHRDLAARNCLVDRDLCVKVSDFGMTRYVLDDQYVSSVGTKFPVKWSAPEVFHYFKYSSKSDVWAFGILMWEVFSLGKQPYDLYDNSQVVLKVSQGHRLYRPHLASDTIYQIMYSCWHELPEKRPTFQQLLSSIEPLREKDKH
As to conditions: at 0.1 µM.

Test [15] addresses T1, Cytoplasmic tyrosine-protein kinase BMX (Homo sapiens). The settings on record: at 1 µM.
Test [16] addresses Protein-tyrosine kinase 6 (Homo sapiens) (UniProt Q13882). The settings on record: at 0.1 µM.
For test [17] the target is unchanged. The settings on record: at 1 µM.
In test [18] the target is Tyrosine-protein kinase BTK (Homo sapiens) (UniProt Q06187). As to conditions: at 0.1 µM.
The target is the same in test [19]. The settings on record: at 1 µM.
The target of test [20] is Tyrosine-protein kinase CSK (Homo sapiens) (UniProt P41240). The settings on record: at 0.1 µM.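 Note: value given is the averaged percent inhibition of CSK kinase activity, from the GSK PKIS kinase inhibitor set screening panel.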
Chain of Tyrosine-protein kinase CSK (Homo sapiens) (P41240 2-450 limits assumed): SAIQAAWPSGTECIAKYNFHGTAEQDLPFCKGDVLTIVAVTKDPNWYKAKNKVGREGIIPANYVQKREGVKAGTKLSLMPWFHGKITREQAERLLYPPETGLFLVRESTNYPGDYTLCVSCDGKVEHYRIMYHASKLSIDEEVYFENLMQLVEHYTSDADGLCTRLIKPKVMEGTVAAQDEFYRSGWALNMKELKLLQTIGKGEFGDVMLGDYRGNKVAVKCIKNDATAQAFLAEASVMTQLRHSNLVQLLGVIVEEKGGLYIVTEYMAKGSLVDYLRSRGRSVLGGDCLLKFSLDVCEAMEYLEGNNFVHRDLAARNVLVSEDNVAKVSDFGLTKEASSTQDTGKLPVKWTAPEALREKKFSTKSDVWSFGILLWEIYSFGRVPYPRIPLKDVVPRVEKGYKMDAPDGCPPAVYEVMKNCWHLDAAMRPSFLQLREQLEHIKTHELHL

Chain of Tyrosine-protein kinase receptor UFO (Homo sapiens) (P30530 whole entry): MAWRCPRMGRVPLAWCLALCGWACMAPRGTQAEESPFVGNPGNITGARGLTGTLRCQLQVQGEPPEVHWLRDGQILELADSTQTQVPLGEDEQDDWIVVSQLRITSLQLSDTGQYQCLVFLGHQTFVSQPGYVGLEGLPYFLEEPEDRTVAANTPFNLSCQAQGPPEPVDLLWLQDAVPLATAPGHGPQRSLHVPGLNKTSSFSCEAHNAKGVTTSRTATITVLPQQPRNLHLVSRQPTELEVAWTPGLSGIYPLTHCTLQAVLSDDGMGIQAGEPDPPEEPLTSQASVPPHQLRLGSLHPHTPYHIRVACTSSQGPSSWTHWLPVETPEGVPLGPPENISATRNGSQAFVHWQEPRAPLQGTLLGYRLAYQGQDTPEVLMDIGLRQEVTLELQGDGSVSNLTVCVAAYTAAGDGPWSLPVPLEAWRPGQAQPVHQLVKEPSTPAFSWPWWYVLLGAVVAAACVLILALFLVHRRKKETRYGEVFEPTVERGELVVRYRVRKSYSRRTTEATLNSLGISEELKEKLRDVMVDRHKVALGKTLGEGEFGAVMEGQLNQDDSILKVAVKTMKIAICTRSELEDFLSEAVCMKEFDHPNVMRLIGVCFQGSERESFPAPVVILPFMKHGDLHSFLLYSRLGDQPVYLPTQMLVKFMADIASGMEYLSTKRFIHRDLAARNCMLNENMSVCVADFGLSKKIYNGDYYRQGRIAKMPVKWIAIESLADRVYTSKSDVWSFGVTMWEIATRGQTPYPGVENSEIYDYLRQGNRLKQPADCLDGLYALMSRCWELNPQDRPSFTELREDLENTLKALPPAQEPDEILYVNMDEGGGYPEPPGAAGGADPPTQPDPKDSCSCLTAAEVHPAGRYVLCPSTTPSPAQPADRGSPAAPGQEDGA
Chain of Tyrosine-protein kinase Blk (Homo sapiens) (P51451 2-505 limits assumed): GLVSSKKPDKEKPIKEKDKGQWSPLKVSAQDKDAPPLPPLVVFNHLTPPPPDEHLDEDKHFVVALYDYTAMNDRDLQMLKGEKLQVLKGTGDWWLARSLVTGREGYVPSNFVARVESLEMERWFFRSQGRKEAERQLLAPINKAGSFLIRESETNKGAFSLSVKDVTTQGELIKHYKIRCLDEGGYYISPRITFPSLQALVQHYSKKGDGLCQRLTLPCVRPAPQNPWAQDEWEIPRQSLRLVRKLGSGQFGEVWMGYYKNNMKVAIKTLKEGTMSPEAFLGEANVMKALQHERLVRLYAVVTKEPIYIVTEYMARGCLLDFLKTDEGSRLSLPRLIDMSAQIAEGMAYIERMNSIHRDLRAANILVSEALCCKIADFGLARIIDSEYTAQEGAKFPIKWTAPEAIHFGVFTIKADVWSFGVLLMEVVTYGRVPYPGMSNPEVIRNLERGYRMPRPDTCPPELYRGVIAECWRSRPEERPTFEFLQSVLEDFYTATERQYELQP
Chain of ALK tyrosine kinase receptor (Homo sapiens) (Q9UM73 19-1620 limits assumed): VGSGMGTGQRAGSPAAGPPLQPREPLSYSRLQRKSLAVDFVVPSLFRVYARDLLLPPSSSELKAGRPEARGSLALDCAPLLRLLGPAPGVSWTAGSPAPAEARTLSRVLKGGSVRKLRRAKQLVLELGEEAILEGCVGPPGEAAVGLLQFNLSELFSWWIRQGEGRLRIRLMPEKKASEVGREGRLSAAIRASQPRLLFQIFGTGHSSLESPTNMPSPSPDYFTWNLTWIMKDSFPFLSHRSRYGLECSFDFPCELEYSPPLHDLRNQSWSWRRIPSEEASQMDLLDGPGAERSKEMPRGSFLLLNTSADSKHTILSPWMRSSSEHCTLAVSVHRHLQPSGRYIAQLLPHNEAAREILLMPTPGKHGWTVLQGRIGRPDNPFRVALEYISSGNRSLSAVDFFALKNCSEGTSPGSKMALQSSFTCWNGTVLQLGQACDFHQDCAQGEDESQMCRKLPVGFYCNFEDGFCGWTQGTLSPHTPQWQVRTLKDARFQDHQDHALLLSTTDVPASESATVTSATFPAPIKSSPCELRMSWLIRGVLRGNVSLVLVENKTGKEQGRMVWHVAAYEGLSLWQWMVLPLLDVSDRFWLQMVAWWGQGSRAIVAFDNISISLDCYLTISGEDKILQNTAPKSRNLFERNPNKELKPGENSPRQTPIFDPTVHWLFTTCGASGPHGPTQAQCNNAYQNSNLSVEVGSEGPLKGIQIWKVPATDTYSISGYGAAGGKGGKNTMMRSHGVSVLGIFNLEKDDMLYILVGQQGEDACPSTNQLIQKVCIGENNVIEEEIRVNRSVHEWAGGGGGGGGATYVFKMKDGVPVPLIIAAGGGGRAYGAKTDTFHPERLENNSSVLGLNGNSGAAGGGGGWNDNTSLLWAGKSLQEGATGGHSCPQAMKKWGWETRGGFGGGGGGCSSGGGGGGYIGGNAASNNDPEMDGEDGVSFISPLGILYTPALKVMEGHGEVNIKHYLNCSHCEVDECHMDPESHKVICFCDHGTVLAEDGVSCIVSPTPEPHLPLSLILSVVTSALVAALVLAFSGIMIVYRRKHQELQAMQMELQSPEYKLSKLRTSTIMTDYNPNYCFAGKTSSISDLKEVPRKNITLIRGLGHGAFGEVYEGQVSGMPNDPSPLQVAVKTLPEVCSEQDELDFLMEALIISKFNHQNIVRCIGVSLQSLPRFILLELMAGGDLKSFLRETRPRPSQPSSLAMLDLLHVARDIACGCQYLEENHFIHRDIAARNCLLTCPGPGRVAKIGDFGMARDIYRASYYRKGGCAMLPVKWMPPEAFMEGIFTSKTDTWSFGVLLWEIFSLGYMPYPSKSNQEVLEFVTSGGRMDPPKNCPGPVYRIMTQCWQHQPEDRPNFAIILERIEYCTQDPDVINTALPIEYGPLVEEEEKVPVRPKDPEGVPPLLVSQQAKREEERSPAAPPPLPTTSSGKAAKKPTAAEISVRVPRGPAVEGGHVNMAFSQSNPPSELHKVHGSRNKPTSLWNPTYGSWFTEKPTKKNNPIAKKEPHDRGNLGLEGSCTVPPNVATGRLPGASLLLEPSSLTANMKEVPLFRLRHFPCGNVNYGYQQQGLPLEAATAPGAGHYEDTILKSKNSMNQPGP
Chain of Tyrosine-protein kinase ABL2 (Homo sapiens) (P42684 whole entry): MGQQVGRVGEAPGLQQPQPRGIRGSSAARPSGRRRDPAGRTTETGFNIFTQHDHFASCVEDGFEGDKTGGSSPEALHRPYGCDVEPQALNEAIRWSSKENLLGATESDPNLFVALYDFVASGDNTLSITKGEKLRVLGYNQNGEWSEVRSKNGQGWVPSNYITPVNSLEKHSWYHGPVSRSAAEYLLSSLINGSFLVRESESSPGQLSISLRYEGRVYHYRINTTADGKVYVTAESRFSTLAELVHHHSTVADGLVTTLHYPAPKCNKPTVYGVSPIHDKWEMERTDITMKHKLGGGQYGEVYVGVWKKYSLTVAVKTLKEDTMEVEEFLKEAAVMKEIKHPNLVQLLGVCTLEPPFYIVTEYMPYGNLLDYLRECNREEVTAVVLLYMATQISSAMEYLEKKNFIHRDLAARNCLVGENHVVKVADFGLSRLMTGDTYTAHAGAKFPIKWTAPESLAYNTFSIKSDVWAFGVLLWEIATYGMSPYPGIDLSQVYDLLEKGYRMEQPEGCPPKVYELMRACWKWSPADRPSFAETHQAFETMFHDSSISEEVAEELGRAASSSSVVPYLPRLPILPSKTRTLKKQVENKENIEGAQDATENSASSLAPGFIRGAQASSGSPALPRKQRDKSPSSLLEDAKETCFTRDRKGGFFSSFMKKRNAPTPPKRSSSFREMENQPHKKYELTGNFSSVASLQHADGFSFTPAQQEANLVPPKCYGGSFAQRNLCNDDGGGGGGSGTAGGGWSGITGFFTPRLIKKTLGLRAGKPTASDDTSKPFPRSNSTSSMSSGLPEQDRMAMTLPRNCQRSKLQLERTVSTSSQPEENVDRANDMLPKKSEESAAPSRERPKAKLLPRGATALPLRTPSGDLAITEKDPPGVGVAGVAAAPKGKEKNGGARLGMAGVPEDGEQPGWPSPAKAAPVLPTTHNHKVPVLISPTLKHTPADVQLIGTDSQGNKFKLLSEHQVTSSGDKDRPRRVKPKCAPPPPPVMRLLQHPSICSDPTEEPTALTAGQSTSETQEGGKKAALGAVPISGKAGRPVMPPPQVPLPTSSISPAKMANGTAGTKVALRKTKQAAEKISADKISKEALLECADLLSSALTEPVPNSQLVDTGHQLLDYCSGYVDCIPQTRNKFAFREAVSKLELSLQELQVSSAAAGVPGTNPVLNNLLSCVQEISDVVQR
Chain of Protein-tyrosine kinase 6 (Homo sapiens) (Q13882 whole entry, looked up): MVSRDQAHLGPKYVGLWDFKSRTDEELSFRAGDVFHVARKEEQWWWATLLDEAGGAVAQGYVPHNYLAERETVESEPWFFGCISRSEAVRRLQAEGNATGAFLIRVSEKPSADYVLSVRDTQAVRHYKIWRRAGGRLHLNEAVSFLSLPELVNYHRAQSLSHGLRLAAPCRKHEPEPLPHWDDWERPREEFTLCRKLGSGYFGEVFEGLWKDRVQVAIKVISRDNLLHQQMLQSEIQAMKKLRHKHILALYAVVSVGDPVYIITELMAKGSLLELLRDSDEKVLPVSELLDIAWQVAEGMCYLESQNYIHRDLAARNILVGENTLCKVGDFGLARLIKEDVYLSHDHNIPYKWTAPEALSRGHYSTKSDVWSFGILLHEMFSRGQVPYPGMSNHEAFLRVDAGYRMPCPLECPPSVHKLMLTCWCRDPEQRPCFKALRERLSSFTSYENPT

Take `CNC(=O)c1cc(-c2ccc(F)cc2)cc(-c2ccc(S(=O)(=O)N3CCCC3)cc2)c1N`: the inhibition is 2.16% in test [1]; 3.15% in [2]; 4.16% in test [3]; 3.12% in test [4]; 5.19% in [5]; 1.91% in test [6]. The inhibition in [7] was 2.88%; in test [8], 2.17%; in [9], 3.71%; in [10], -5.35%; in [11] it was -4.04%; in test [12], 2.16%. The inhibition was 2.11% in test [13]; 2.06% in [14]; 2.39% in [15]; 1.87% in test [16]; 1.57% in test [17]; -1.58% in [18]. Besides, the inhibition in test [19] is -0.59%; in test [20], -0.99%.
For `CCNC(=O)O[C@H]1CN[C@H](C#Cc2cc3ncnc(Nc4ccc(OCc5cccc(F)c5)c(Cl)c4)c3s2)C1`, the inhibition in test [1] came to 1.84%; in [2] it was 3.4%; in test [3], 1.32%; in test [4], 3.63%; in [5], 4.84%; in test [6], 1.85%. Besides, the inhibition is 4.55% in test [7]; 3.5% in test [8]; 5.21% in test [9]; -3.44% in [10]; -3.57% in test [11]; 2.3% in [12]. Moreover, the inhibition was 2.43% in test [13]; -0.06% in test [14]; 2.73% in test [15]; 3.17% in [16]; 5.56% in test [17]; 1.15% in test [18]. Also, the inhibition was found to be 1.29% in test [19] and 5.58% in test [20].
Regarding `NS(=O)(=O)c1ccc(Nc2ncc(-c3ccccc3)o2)cc1`, the inhibition in test [1] amounted to 17.9%; in test [2], 5.61%; in test [3], 26.6%; in [4], 5.37%; in test [5] it was 37.9%; in test [6] it was 1.53%. Moreover, the inhibition is 6.29% in [7]; 4.93% in [8]; 42% in test [9]; -5.59% in test [10]; -3.58% in test [11]; 2.41% in test [12]. Further, the inhibition in test [13] worked out at 4.76%; in test [14], 0.13%; in test [15], 5.05%; in [16] it was 4.11%; in test [17], 4.41%; in test [18] it was 0%. For the same compound, the inhibition stood at 1.06% in test [19] and 6.51% in [20].
For the compound `CCOc1ccc2c(-c3ccnc(Nc4cccc(C(F)(F)F)c4)n3)cnn2n1`, the inhibition is 2.2% in test [1]; 2.21% in test [2]; 3.23% in [3]; 3.73% in test [4]; 7.89% in test [5]; 2.18% in test [6]. The inhibition is 3.1% in test [7]; 2.04% in test [8]; 8.28% in [9]; -3.01% in test [10]; -0.78% in test [11]; 2.21% in test [12]. The inhibition was 3.22% in test [13]; 3.34% in [14]; 1.94% in [15]; -0.32% in test [16]; 0.97% in [17]; 0.07% in test [18]. Moreover, the inhibition amounted to 1.18% in [19] and 1.57% in [20].
On to `Fc1ccc(-c2cc(-c3c[nH]nc3-c3ccccn3)ccn2)cc1`, for which the inhibition came out at 5.68% in test [1]; 5.63% in [2]; 17.4% in test [3]; 4.06% in test [4]; 30.4% in [5]; 4.07% in test [6]. The inhibition in test [7] is 5.67%; in [8], 2.48%; in test [9] it was 7.82%; in [10], -7.67%; in [11], -8.99%; in test [12] it was 2.97%. For the same compound, the inhibition in test [13] is 2.43%; in [14] it was -2.56%; in test [15] it was 3.99%; in test [16] it was 5.01%; in test [17], 7.81%; in test [18], 0.31%. The values for the inhibition in test [19] and in test [20] were -1.93% and 5.1%, respectively.
For the compound `N#Cc1c(NC(=O)c2ccc(F)cc2)sc2c1CCCC2`, the inhibition in test [1] is -0.02%; in [2], 0.83%; in test [3], 1.49%; in test [4] it was 1.79%; in [5] it was 4.24%; in [6], -0.03%. The inhibition in [7] was 1.01%; in test [8], 3.54%; in test [9], 2.41%; in test [10], -1.93%; in test [11] it was -1.26%; in [12] it was 0.68%. For the same compound, the inhibition in test [13] is 1.75%; in test [14], 1.31%; in test [15], 0.33%; in [16] it was -0.11%; in [17], -2%; in test [18], -1.3%. Further, the inhibition was -0.45% in test [19] and 1.81% in test [20].
